# Records with an inconclusive call do not appear. The source made the active and inactive calls. Calls follow the shape of the full dose curve.
# Experiment: qHTS assay to identify small molecule agonists of the endoplasmic reticulum stress response signaling pathway - cell viability counter screen (AID 1159517); also: nearly all actives have a fitted effect of over 50% in size
# Settings: ESRE-bla HeLa viability, CellTiter-Glo luminescence, 5 h; series mostly up to 61 µM; activity change, negative = cytotoxicity: at the top concentration
# From the text: U.S. Tox21 Program National Center for Advancing Translational Sciences [NCATS] NIH Chemical Genomics Center [NCGC] U.S. Environmental Protection Agency [EPA] National Institutes of Environmental Health Sciences [NIEHS] National Toxicology Program [NTP] U.S. Food and Drug Administration [FDA] Tox21 Assay Overview: Endoplasmic Reticulum (ER) plays an important role in cellular signaling, protein folding/maturation, stress response, lipid biosynthesis, calcium storage and release etc. Under stress conditions, proteins in ER misfold or unfold, and leading to the expression of ER stress responsive genes. ER stress has been associated with a variety of pathophysiological conditions such as cancer, inflammation, neurodegenerative diseases, diabetes, ischemic heart disease etc. To identify the compounds that induce ER stress response, an ER stress reporter cell line, CellSensor ESRE-bla HeLa (Life Technologies, Carlsbad, CA) containing a beta-lactamase reporter gene under control of the Endoplasmic reticulum Stress Response Element (ESRE) was used to screen Tox21 10K compound library. The cytotoxicity of the Tox21 compound library against the ESRE-bla HeLa cell line was tested in parallel by measuring cell viability using the CellTiter-Glo assay in the same wells.
# Tox21 Assay Protocol Summary: ESRE-bla HeLa cells were dispensed at 1,500 cells/6 uL of assay medium per well into black wall/clear-bottom 1536-well plates using a Multidrop Combi (ThermoFisher Scientific, Waltham, MA) dispenser. After the assay plates were incubated at 37 C and 5% CO2 for an overnight, 23 nL of compounds dissolved in DMSO, positive controls or DMSO only was transferred to the assay plate by a Pintool station (Kalypsys, San Diego, CA). The assay plates were incubated at 37 C and 5% CO2 for 5 hr. One uL of LiveBLAzer B/G FRET substrate (Life Technologies) was added using a FRD (Flying Reagent Dispenser, Aurora Discovery, San Diego, CA) and the plates were incubated at room temperature for 2 hr. Fluorescence intensity (405 nm excitation, 460 nm and 530 nm emissions) was measured using an Envision plate reader (PerkinElmer, Shelton, CT). For cytotoxicity, 4 ul/well of CellTiter-Glo reagent was added into the assay plates using an FRD. After 30 min incubation at room temperature, the luminescence intensity was measured using a ViewLux plate reader (PerkinElmer).
# % is scaled to controls: 0 for no effect and ±100 for the full control effect; potency is read from the fitted curve at half-maximal effect.
Structure (SMILES),"activity change, negative = cytotoxicity",Potency
CCCCN(CCCC)CCC(O)c1cc2c(Cl)cc(Cl)cc2c2cc(C(F)(F)F)ccc12 (stereo not given),-2.82% (inactive),–
CCC(=O)OCCc1ccccc1,3.71% (inactive),–
CCCSS/C(CCO)=C(\C)N(C=O)Cc1cnc(C)nc1N,-7.2% (inactive),–
O=C1NCCN1CCN1CCC(c2cn(-c3ccc(F)cc3)c3ccc(Cl)cc23)CC1,-10.7% (inactive),–
NCCCCCCNCCCCCCN,1.74% (inactive),–
CN1[C@@H]2CC[C@H]1CC(OC(=O)C(CO)c1ccccc1)C2 (stereo not given in full),–,inactive
O=C(NO)c1ccccc1,12.3% (inactive),–
Cc1oc(-c2ccccc2)nc1CCOc1ccc(C[C@H](Nc2ccccc2C(=O)c2ccccc2)C(=O)O)cc1,–,54.9 µM (active)
O=Nc1ccc(NO)cc1,10.5% [at 78.8 µM] (inactive),–
CSc1ccc2c(c1)N(CCC1CCCCN1C)c1ccccc1S2 (stereo not given),–,43.5 µM (active)
CC(=O)Oc1ccc(C2(c3ccc(OC(C)=O)cc3)Oc3ccccc3NC2=O)cc1,9.5% (inactive),–
N#CSCSc1nc2ccccc2s1,–,12.3 µM (active)
CC(C)(C)c1cc(/C=C2\SC(=N)NC2=O)cc(C(C)(C)C)c1O,–,54.9 µM (active)
CCCCCCCCCC(=O)N(C)C,1.22% [at 78.8 µM] (inactive),–
C=C(C)C(=O)OCCC[Si](Cl)(Cl)Cl,-2.23% [at 78.8 µM] (inactive),–
CC(=O)Oc1ccc(C2(c3ccc(OC(C)=O)cc3)C(=O)Nc3ccccc32)cc1,-1.76% (inactive),–
CCC1(c2cnc[nH]2)Cc2ccccc2C1,-21.2% (inactive),–
CC(NCCC(c1ccccc1)c1ccccc1)c1ccccc1 (stereo not given),-4.86% (inactive),–
O=C(O)c1cccc(Cl)n1,-0.361% (inactive),–
CCCCCCCCCCCCN(CCO)CCO,–,43.5 µM (active)

Structure (SMILES),"activity change, negative = cytotoxicity",Potency
CCCCCCCCCCCC(=O)N(CC)CC,-11.9% (inactive),–
O=C1OC(OC(=O)c2cccnc2Nc2cccc(C(F)(F)F)c2)c2ccccc21 (stereo not given),-17.5% (inactive),–
CNC(=O)c1cc(Oc2ccc(NC(=O)Nc3ccc(Cl)c(C(F)(F)F)c3)cc2)ccn1,1.63% (inactive),–
Cc1ccc(CCn2c3c(c4cc(Cl)ccc42)CN(C)CC3)cn1,-21% (inactive),–
c1cc2c3c(c1)ccc1cccc(c13)C2,0.147% [at 78.8 µM] (inactive),–
COc1ccc2sc(C(=O)Nc3nnn[nH]3)c(OC(C)C)c2c1,–,19.4 µM (active)
NCCCC(O)(P(=O)(O)O)P(=O)(O)O,6.89% (inactive),–
[O]=[Zr],10.4% (inactive),–
CCCCCCCC/C=C/CCCOC(C)=O,6.39% (inactive),–
CCCCCCCC/C=C\CCCCCCCC(=O)OCCOC(=O)CCCCCCC/C=C\CCCCCCCC,14.5% [at 78.8 µM] (inactive),–
CN(C)CCCN1c2ccccc2Sc2ccc(C(F)(F)F)cc21,-13.6% (inactive),–
C=CC(=C)CCC=C(C)C,-5.93% (inactive),–
CCN1CCN(c2cc(-c3ccc(F)cc3)c3c(n2)CCCCCC3)CC1,-9.4% [at 28.5 µM] (inactive),–
COc1ccc(-n2nc(CCC(=O)N(C)O)cc2-c2ccc(Cl)cc2)cc1,-3.87% (inactive),–
CCCCNc1c(C(=O)OCC)c(C)nc2c1cnn2CC,4.73% (inactive),–
Clc1ccc(C(c2ccccc2Cl)C(Cl)Cl)cc1 (stereo not given),–,49 µM (active)
Cc1cccc(C)c1NC(=O)CN1CCN(CCCC(c2ccc(F)cc2)c2ccc(F)cc2)CC1,-1.03% (inactive),–
Nc1ccc2cc3ccc(N)cc3nc2c1,-27% (inactive),–
CCOC(=O)N1CCC(=C2c3ccc(Cl)cc3CCc3cccnc32)CC1,-24.3% (inactive),–
CN(Cc1cc(Br)cc(Br)c1N)C1CCCCC1,-24.2% (inactive),–

# Source: PubChem BioAssay (Tox21)
